{"source": "PubChem BioAssay (NCATS)", "note": "Records with an inconclusive call do not appear. Entries that show only a call come without a potency. A number with no mark means an inactive call. Calls of active or inactive are those of the source. Calls follow the shape of the dose curve; as a rule, active = well fitted inhibition curve with a large enough effect; inconclusive = small, poorly fitted or top-dose-only effect; inactive = no such curve, though single readings can be large or run the other way. Where a SMILES comes first, the peptide text is derived from it. [ ]: non-standard residue; d: D form. pGlu = O=C1CC[C@@H](C(=O)O)N1; Thz = O=C(O)[C@@H]1CSCN1", "data": [{"assay": "P-glycoprotein substrates identified in KB-3-1 adenocarcinoma cell line, qHTS therapeutic library screen (AID 1346986); also: nearly all actives have a fitted effect of over 60% in size;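 also: potency is read from the fitted curve at half-maximal effect; potency is for cytotoxicity meaning loss of cell viability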", "settings": "KB-3-1 parental cells viability, CellTiter-Glo, 72 h; series mostly up to 44.5 µM; activity change, negative = cytotoxicity: at the top concentration", "method": "The ATP-binding cassette transporters P-glycoprotein (P-gp) is known to limit brain penetration of many chemotherapy drugs. […] We used the CellTiter-Glo viability assay to test library compounds against the parental KB-3-1 human cervical adenocarcinoma cell line and the colchicine-selected sub-line KB-8-5-11 that over-expresses P-gp. KB-8-5-11 cells were also tested in the presence of a P-gp inhibitor (tariquidar) to assess reversability of transporter-mediated resistance. Of the tested compounds, a total of 90 P-gp substrates were identified including 55 newly identified P-gp substrates. Substrates were confirmed using an orthogonal killing assay against HEK-293 cells transfected with P-gp. As exemplars, we confirmed that AT7159 (cyclin-dependent kinase inhibitor); AT9283, (Janus kinase 2/3 inhibitor); ispinesib (kinesin spindle protein inhibitor); gedatolisib (PKI-587, phosphoinositide 3-kinase/mammalian target of rampamycin inhibitor); GSK-690693 (AKT inhibitor); and KW-2478 (heat shock protein 90 inhibitor) were substrates , and direct ATPase stimulation was assessed. ABCG2 was also found to confer high levels of resistance to AT9283, GSK-690693 and gedatolisib, while ispinesib, AT7519 and KW-2478 were weaker substrates.\nThe HeLa derivative cell line, KB-3-1, and its colchicine-selected, P-gp-overexpressing subline, KB-8-5-11 were maintained in DMEM with 10% FCS and Pen/Strep with glutamine at 37 degree C in 5% CO2. For KB-8-5-11 cells, colchicine was added to the medium at a concentration of 100 ng/mL. HEK-293 cells transfected with empty vector (pcDNA) or vector containing human ABCB1 (MDR-19) or ABCG2 (R-5) have been described previously (Robey, Lin, Qiu, Chan & Bates, 2011) and were maintained in EMEM supplemented with 10% FCS, Pen/Strep and glutamine with 2 mg/ml G418 to select for the expression of the transporter. Cultures were confirmed to be free of mycoplasma infection using the MycoAlert Mycoplasma Detection Kit (Lonza, Walkersville, MD). For the screen, assay medium was identical to culture medium except for KB-8-5-11 where colchicine was excluded from the medium.\nAll cell lines were plated into 1536-well plates at 500 cells/well in 5 uL media. Compounds were then pinned in dose-response using a 1536-head pin tool (Kalypsis, San Diego, CA) and plates were incubated at 37 degree C in 5% CO2 for an additional 72 h. CellTiter-Glo reagent (Promega) was dispensed into the wells, incubated for 5 min and luminescence was read on a ViewLux instrument (Perkin-Elmer). Cytotoxic compounds were defined as those that yielded a curve class of -1.1, -1.2, -2.1, -2.2, -2.3, or -2.4, a maximum response of >50% and an AC50 of < 10 uM. Cherry-picked hits from screening analysis were tested with both the KB pair of cell lines, and the pcDNA (empty vector control) and MDR-19 (P-gp overexpressing) pair were tested, in the absence and presence of tariquidar.", "units": {"activity change, negative = cytotoxicity": "%"}, "values": [{"compound": "COc1cc(CNC(=O)CCCC/C=C/C(C)C)ccc1O", "outcome": "inactive"}, {"compound": "Oc1cc(O)cc(/C=C/c2ccc(O)c(O)c2)c1", "activity change, negative = cytotoxicity": -96}, {"compound": "O=[N+]([O-])c1ccc(CNc2nc(NCc3cccc(C(F)(F)F)c3)nc3nc[nH]c23)cc1", "outcome": "inactive"}, {"compound": "C/C(=N\\O)c1ccc(OCC(=O)N2CCCCC2)cc1", "outcome": "inactive"}, {"compound": "CC1(C)[C@@H](O[C@H]2O[C@H](C(=O)O)[C@@H](O)[C@H](O)[C@H]2O[C@@H]2O[C@H](C(=O)O)[C@@H](O)[C@H](O)[C@H]2O)CC[C@]2(C)[C@H]3C(=O)C=C4[C@@H]5C[C@@](C)(C(=O)O)CC[C@]5(C)CC[C@@]4(C)[C@]3(C)CC[C@@H]12", "outcome": "inactive [at 17.4 µM]"}, {"compound": "O=C(O)CC1CC(c2ccccc2)=NO1", "note": "(configuration not stated)", "outcome": "inactive [at 17.4 µM]"}, {"compound": "N#C/C(=C\\c1ccc(O)c(O)c1)C(=O)NCc1ccccc1", "outcome": "inactive"}, {"compound": "CC(=O)c1ccc(OCC(=O)N2CCCCC2)cc1", "outcome": "inactive"}, {"compound": "CN1[C@@H]2CC[C@H]1CC(OC(c1ccccc1)c1ccccc1)C2", "note": "(some centres not stated)", "outcome": "inactive"}, {"compound": "CCNc1nc2c(ncn2[C@H]2C[C@H](O)[C@@H](CO)O2)c(=O)[nH]1", "outcome": "inactive"}, {"compound": "COc1cc(/C=C/C(=O)N2CCN(CC(=O)N3CCCC3)CC2)cc(OC)c1OC", "outcome": "inactive"}, {"compound": "O=C1CC[C@@H](C(=O)N2CSC[C@H]2C(=O)O)N1", "note": "([pGlu]-[Thz]-OH)", "outcome": "inactive"}, {"compound": "CC1(C)[C@@H](O)CC[C@]2(C)[C@H]3C(=O)C=C4[C@@H]5C[C@@](C)(C(=O)O)CC[C@]5(C)CC[C@@]4(C)[C@]3(C)CC[C@@H]12", "outcome": "inactive"}, {"compound": "O=C(O)Cc1cccc(-c2cc(CCCCCCc3ccc(O[C@H]4O[C@H](CO)[C@@H](O)[C@H](O)[C@@H]4O)c(-c4cccc(CC(=O)O)c4)c3)ccc2O[C@H]2O[C@H](CO)[C@@H](O)[C@H](O)[C@@H]2O)c1", "outcome": "inactive [at 0.354 µM]"}, {"compound": "CC1(C)S[C@@H]2[C@H](NC(=O)[C@H](NC(=O)N3CCN(S(C)(=O)=O)C3=O)c3ccccc3)C(=O)N2[C@H]1C(=O)O", "outcome": "inactive"}, {"compound": "COC(=O)[C@H]1[C@H]2C[C@@H]3c4[nH]c5cc(OC)ccc5c4CCN3C[C@H]2C[C@@H](OC(=O)/C=C/c2cc(OC)c(OC)c(OC)c2)[C@@H]1OC", "outcome": "inactive [at 17.4 µM]"}, {"compound": "Nc1ncnc2c1c(I)cn2[C@@H]1C[C@H](N)[C@@H](O)[C@H]1O", "Potency": "14.6 µM (active)"}, {"compound": "C[C@H](O)[C@H](O)[C@H]1CNc2nc(N)[nH]c(=O)c2N1", "outcome": "inactive"}, {"compound": "N#C/C(=C\\c1ccc(O)c(O)c1)C(=O)NCCCc1ccccc1", "outcome": "inactive"}, {"compound": "CC(=O)O[C@H]1C[C@@]2(C)[C@@H](C[C@@H](O)[C@H]3[C@@]4(C)CC[C@@H](O)[C@@H](C)[C@@H]4CC[C@@]32C)/C1=C(\\CCC=C(C)C)C(=O)O", "outcome": "inactive"}, {"compound": "Cc1onc(-c2c(F)cccc2Cl)c1C(=O)N[C@@H]1C(=O)N2[C@@H]1SC(C)(C)[C@@H]2C(=O)O", "outcome": "inactive"}, {"compound": "CC(=O)SCC(CC(=O)c1ccc(C)cc1)C(=O)O", "note": "(configuration not stated)", "outcome": "inactive"}]}]}
